# Experiments:
# Assay in all cases: PBM binding z-score (relative to random genomic background probes); higher = stronger binding; sequences stand for … in GC…GCGATTGACAGCGTAGAATGAAGG
# [1] = test system: FXR:RXRa (NR concentration 270 nM, RXRa partner concentration 90 nM)
# How it was run: (§1)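 Binding z-scores take random background probes as their reference. They come from custom Agilent 4×180K protein-binding microarrays incubated 1 h with ligand-free nuclear receptor dimers, with antibodies against each partner (one per run) detecting binding. Scanned fluorescence was regression-normalized.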
# [2] = test system: LXRa:RXRa (NR concentration 270 nM, RXRa partner concentration 90 nM)
# How it was run: as §1
# [3] = test system: LXRa homodimer (NR concentration 270 nM)
# How it was run: as §1
# [4] = test system: LXRb:RXRa (NR concentration 270 nM, RXRa partner concentration 90 nM)
# How it was run: as §1
# [5] = test system: LXRb homodimer (NR concentration 270 nM)
# How it was run: as §1
# [6] = test system: PPARa:RXRa (NR concentration 270 nM, RXRa partner concentration 90 nM)
# How it was run: as §1
# [7] = test system: PPARg:RXRa (NR concentration 180 nM, RXRa partner concentration 90 nM)
# How it was run: as §1
# [8] = test system: PPARg:RXRa 270nM:90nM, anti-RXR (NR concentration 270 nM, RXRa partner concentration 90 nM)
# How it was run: as §1
# [9] = test system: PPARg:RXRa 30nM:10nM, anti-RXR (NR concentration 30 nM, RXRa partner concentration 10 nM)
# How it was run: as §1
# [10] = test system: PPARg:RXRa 90nM:30nM, anti-RXR (NR concentration 90 nM, RXRa partner concentration 30 nM)
# How it was run: as §1
# [11] = test system: PPARg:RXRa DBDmut IVT, anti-RXR (DBD mutation: RXRa K156A/R161A, NR concentration 270 nM, RXRa partner concentration 90 nM)
# How it was run: as §1
# [12] = test system: PPARg:RXRa IVT, anti-PPARg (NR concentration 270 nM, RXRa partner concentration 90 nM)
# How it was run: as §1
# [13] = test system: PPARg DBDmut:RXRa IVT, anti-PPARg (DBD mutation: PPARg1 K132A/R137A, NR concentration 270 nM, RXRa partner concentration 90 nM)
# How it was run: as §1
# [14] = test system: PPARg DBDmut IVT, anti-PPARg (DBD mutation: PPARg1 K132A/R137A, NR concentration 270 nM)
# How it was run: as §1
# [15] = test system: PPARg homodimer (NR concentration 180 nM)
# How it was run: as §1
# [16] = test system: PXR:RXRa (NR concentration 270 nM, RXRa partner concentration 90 nM)
# How it was run: as §1
# [17] = test system: PXR homodimer (NR concentration 270 nM)
# How it was run: as §1
# [18] = test system: RARa:RXR (NR concentration 270 nM, RXRa partner concentration 90 nM)
# How it was run: as §1
# [19] = test system: RARa homodimer (NR concentration 270 nM)
# How it was run: as §1
# [20] = test system: RARb:RXRa (NR concentration 270 nM, RXRa partner concentration 90 nM)
# How it was run: as §1
Sequence,PBM binding z-score [1],PBM binding z-score [2],PBM binding z-score [3],PBM binding z-score [4],PBM binding z-score [5],PBM binding z-score [6],PBM binding z-score [7],PBM binding z-score [8],PBM binding z-score [9],PBM binding z-score [10],PBM binding z-score [11],PBM binding z-score [12],PBM binding z-score [13],PBM binding z-score [14],PBM binding z-score [15],PBM binding z-score [16],PBM binding z-score [17],PBM binding z-score [18],PBM binding z-score [19],PBM binding z-score [20]
ACAGACAGGTGATTGAAGGTAACTCAGCTGGACG,0.407,0.000463,-0.444,-0.451,-0.457,0.0856,0.626,-0.0372,0.0722,-0.274,0.234,0.403,-0.375,-0.0689,0.449,-0.285,-0.239,0.452,-0.476,0.303
GGAACGAGGGCATTCGCGTTGATAGCATGGCGAT,0.794,1.04,-0.65,0.18,-0.618,1.5,0.776,0.655,-0.361,0.136,2.08,1.86,-0.525,-0.616,-0.126,0.744,-0.0684,0.449,-0.431,1.71
TCATATAGATAAAGGTGAAAGTCGAACGATATGA,0.837,1.1,0.162,1.26,0.134,2.57,2.33,3.51,4.36,4.09,2.13,1.9,1.06,1.29,1.18,0.893,-0.0494,1.43,0.832,1.61
CGAACTAGGTCAGGACAGGACAGTGAAGGATGAT,1.85,0.936,-0.238,0.443,-0.587,3.13,5.98,5.1,2.35,4.11,7.58,7.47,1.64,0.603,0.819,1.25,-0.213,0.766,-0.133,3.44
TCATATAGGTAAACACGTGAAAGTCCGTAAGTTA,0.505,0.566,0.235,0.56,0.236,1.33,1.16,2.12,3.63,2.89,4.07,2.96,0.9,1.04,0.24,0.722,0.241,0.769,1.1,0.364
TCTTGTAGATCAACAGGAGTTTAAGAAAGATCGA,-0.268,0.229,-0.339,-0.131,-0.759,0.604,0.0426,1.19,2.22,1.87,1.57,0.487,0.0985,0.197,-0.389,0.514,-0.0735,0.201,-0.584,0.0376
AGTCAAAGTTCAGGACCAGGTAACGTAAAGCACG,4.33,3.63,1.19,1.72,0.134,3.32,4.94,4.9,2.16,4.19,-0.279,1.91,0.221,0.246,1.9,2.47,1.19,2.67,0.885,4.37
GTACCAAGGTGAGTAGGTCGTTGATGAGTAGGCG,0.04,0.0147,-0.31,-0.286,-0.924,1.17,0.822,0.888,-0.11,0.35,1.77,2.68,-0.145,-1.14,0.691,0.089,0.0427,0.391,0.166,1.16
CGTCCAAGGTCATAGGAGGTGAGTGAAGACAGAT,7.28,5.61,1.23,4.25,0.462,5.79,4.94,5.08,1.98,3.99,2.78,4.36,0.426,0.754,2.6,4.84,1.4,4.65,0.644,5.24
CTAACTAGGTCATCCAGGACAGTGAATACATTGA,4.13,3.08,1.1,2.34,0.444,5.16,8.66,7.07,4.48,7.08,8.55,8.68,3.4,1.83,2.45,2.07,1.37,2.83,0.768,3.88
CCTACTGGACCACGAAAGGTCATTGATTCAGTGA,3.93,5,5.74,4.47,1.54,4.5,2.84,3.67,1.47,2.9,3.39,3.26,0.692,0.507,3.78,5.28,2.09,5.61,2.84,4.02
CCTAGCAGGCCAATCTGGGTCACTCCAGGCTTGA,0.645,1.09,-0.166,0.329,-1.31,2.6,1.99,2.05,-0.235,1.03,4.25,4.76,-0.633,-1.01,0.639,0.543,-0.635,0.754,-0.716,1.48
CCTAGCAGGCCGATCTGGGTCACTCAAGGCTTGA,0.827,0.587,-0.575,0.613,-0.973,2.6,1.46,1.5,-0.37,0.546,2.8,4.02,-0.802,-1.18,0.337,0.634,-0.34,1.27,-0.893,1.06
GTACCAAGGTGAATAGGTCGTTGACGAGTAGGCG,1.08,0.711,-0.12,0.495,-0.439,2.45,1.58,1.84,0.445,1.35,1.8,2.86,0.144,-0.0212,1.04,0.88,0.00593,1.93,-0.182,2.23
CGTCCAAGTTCAACTAAGGTAACGTAAAGCACGC,4.27,3.59,1.01,2.17,0.515,3.15,1.14,1.5,0.189,0.966,0.15,1.1,0.262,0.451,1.83,4.44,2.78,2.38,0.942,3.63
TCTCGGGGGACACGAAGGTCAGAGCTTTCCAGAG,2.9,2.88,0.575,4.36,6.23,3.77,1.86,3.73,3.31,3.45,2.39,3.51,2.53,5.36,2.05,3.27,1.24,3.29,0.556,3.73
CCTACTGGGCCAATCAGAGGTCATTGATCATATG,2.78,4.24,7.72,3.78,0.545,3.87,2.45,3.15,1.12,2.29,4.6,4.19,1.25,0.284,4.19,5.06,3.38,5.18,0.519,3.27
TGAATGAGGTTGAAGATCAGGGAACGTGGCGTCG,0.0849,0.195,-0.576,-0.271,0.232,0.989,1.11,2.33,0.813,1.97,-0.653,0.294,0.451,0.38,-0.432,-0.193,-0.315,0.257,-0.208,0.206
CGTCCAAGGTCATGGTCAGTGAAAGAGACTCGAA,6.75,5.27,0.622,4.03,0.455,5.74,5.32,5.75,2,4.28,3.19,3.62,0.127,0.155,3.09,3.98,0.701,4.83,1.11,5.11
GCGACTGGGGCATCAGCAGGTTACCCTAACTTAA,-0.187,-0.0714,-0.26,0.646,-1.16,1.32,0.617,0.949,-0.87,0.118,3.51,2.87,-0.922,-0.0321,0.248,0.197,-0.267,0.596,-0.765,0.794
CGTCCAAGGTCAGCAGGTCTGTGAAAGCGACGTG,5.03,3.02,-0.272,2.06,-0.284,4.16,2.65,3.06,0.0215,1.57,2.57,2.56,0.914,-0.164,2.67,2.58,0.407,3.61,0.46,4.85
ATCTCCAGGTAACAAGTTCAGTGAAAGAGAGGAC,1.08,1.37,0.906,0.805,1.22,0.983,0.944,1.21,0.66,0.891,0.841,1.17,1.63,1.37,1.7,1.73,2.04,1.05,1.49,1.76
TCTAGTTGGTCAAAGGTGACACACTCGAAATGCG,1.46,1.67,0.489,2.08,0.376,4.71,8.48,8.54,8.19,8.69,3.81,4.76,1.03,1.64,2.13,2.14,0.548,2.88,1.33,2.38
TAGCCTAGGTCAGATCGGGCTAGTATACGCTATA,1.81,1.03,-0.52,0.639,-0.577,1.73,0.628,0.874,-0.237,0.393,0.118,1.07,-0.407,-0.708,0.037,0.63,-0.428,1.5,-0.679,2.78
TCATATAGGTAAAAGGTGTAAGTCGGTGTGGTAA,1.13,1.12,-0.0427,1.14,0.187,3.18,5.19,6.1,5.92,7.17,4.99,3.58,1.13,0.898,1.04,0.588,0.592,0.719,0.894,0.49
TCTAGATGGTCAAAGGTCACACACTCGAAATGCG,6.69,5.75,4.06,5.58,1.37,6.38,10.2,8.58,8.53,9.72,3.19,5.41,1.82,1.44,5.45,6.1,1.7,7.48,3.63,4.89
ACTATTAGTTGAGACCAGGGCAACCGATAGGTTG,0.433,-0.242,-0.0882,-0.177,0.0937,0.067,0.508,0.263,0.00186,-0.189,0.0901,0.557,0.284,0.911,-0.00507,0.204,0.236,0.191,0.419,0.628
TTGCCTAGGTCATTCAGGGGCCAGTATAGAAAGC,5.14,3.97,0.809,2.93,0.902,3.51,2.07,2.24,0.187,1.52,1.9,2.33,0.195,-0.447,2.69,2.63,0.107,4.21,-0.129,3.93
AGAATGAGGTGAAGATCAGGGAAACAGAATACAT,0.903,0.457,-0.113,0.85,-0.114,2.91,2.33,2.21,0.859,1.5,4.13,4.03,1.46,0.73,0.633,0.242,0.183,0.786,0.494,1.32
